Drawing on article PMC6792352, “Limited Chemical Structural Diversity Found to Modulate Thyroid Hormone Receptor in the Tox21 Chemical Library” (Environmental Health Perspectives, 2019), this text covers AC50 for 36 molecules.

Counter-ions that a name gives are not always drawn.

The subject of the experiment is thyroid hormone receptor (endogenous TRα and TRβ). Set-up: species or system GH3-TRE-Luc (rat pituitary); GH3-TRE-Luc luciferase reporter, antagonist mode against 1 nM T3, loss of signal, qHTS. As to conditions: read-out: Average AC50 (uM) GH3-TRE-Antag, antagonist mode, 1 nM T3, no GH3 cytotoxicity hit.
Turning to `Cc1c(F)c(F)c(COC(=O)[C@H]2[C@@H](/C=C(\Cl)C(F)(F)F)C2(C)C)c(F)c1F` (racemic) [Tefluthrin], the AC50 came out at 59.6 µM.
For `CC/C=C\CC/C=C/C(OCC)OCC` [(2E,6Z)-1,1-diethoxynona-2,6-diene] the value was 61.1 µM; for `Nc1ccccc1N` [1,2-Phenylenediamine dihydrochloride], 92.5 µM; for `CCCCCCCCc1ccc(S(=O)(=O)O)cc1` [Sodium 4-octylbenzenesulfonate], 53 µM.
The result for `Nc1ccc(Oc2ccc(Cl)cc2)cc1` [4-Chloro-4'-aminodiphenyl ether] reads 40.7 µM; that for `Cc1oc(C)c(C(=O)Nc2ccccc2)c1C` [Methfuroxam], 23.1 µM.
For `O=c1[nH]c(Cl)c(Cl)cc1Cl` [3,5,6-Trichloro-2-pyridinol] the value was 76.8 µM; for `CCc1cccc(C)c1N(C(=O)CCl)C(C)COC` (stereo not drawn) [Metolachlor], 77 µM; for `CN(C)c1ccc(SC#N)cc1` [4-(Dimethylamino)phenylthiocyanate], 59.1 µM.
On to `CCOC(=O)NC(=S)Nc1ccccc1NC(=S)NC(=O)OCC` [Thiophanate], for which the AC50 worked out at 47.1 µM.
The result for `CCCCC(C#N)(Cn1cncn1)c1ccc(Cl)cc1` (stereo not drawn) [Myclobutanil] reads 79 µM; that for `CCCCNc1c(C(=O)OCC)c(C)nc2c1cnn2CC` [Tracazolate hydrochloride], 42.6 µM; that for `O=c1[nH]c(=O)n([C@H]2C[C@H](O)[C@@H](CO)O2)cc1C(F)(F)F` [Trifluridine], 23.4 µM.
The result for `CCOC(=O)CS` [Acetic acid,mercapto-,ethylester] reads 73.6 µM.
For `Cc1occc1SSc1ccoc1C` [Bis(2-methyl-3-furyl)disulfide] the value was 65.9 µM; for `COc1nc(N)nc2c1ncn2[C@@H]1O[C@H](CO)[C@@H](O)[C@@H]1O` [Nelarabine], 25.2 µM; for `Cc1cccc(C(C)(C)C)c1O` [2-tert-Butyl-6-methylphenol], 75.7 µM.
For the molecule `Nc1ccc(C(=O)OCCCOC(=O)c2ccc(N)cc2)cc1` [Propane-1,3-diyl bis(4-aminobenzoate)], the AC50 amounted to 59.8 µM.
For `NCCN1CCNCC1` [1-(2-Aminoethyl)piperazine] the value was greater than 90 µM; for `CCCCN(CCCC)C(=O)N(CCCC)CCCC` [1,1,3,3-Tetrabutylurea], 22.2 µM.
The result for `Cc1cc(CC(=O)O)c(C)n1-c1ccc(Cl)cc1` [Clopirac] reads 38.5 µM.
For the molecule `O=C(O)C1(C(=O)Nc2ccc(Cl)cc2Cl)CC1` [Cyclanilide], the half-maximal activity concentration (AC50) was 64.4 µM.
The result for `CC(C)(C)c1ccc(CCC=O)cc1` [3-(4-tert-Butylphenyl)propanal] reads 56.6 µM; that for `Cc1cc(Nc2ccccc2C(=O)O)ccc1Cl` [2-[(4-Chloro-3-methylphenyl)amino]benzoic acid], 16.1 µM; that for `COC(=O)[C@H](c1ccccc1Cl)N1CCc2sccc2C1` [Clopidogrel hydrogen sulfate], 45.8 µM.
As for `O=C(CCCN1CCC(O)(c2ccc(Br)cc2)CC1)c1ccc(F)cc1` [Bromperidol], the AC50 was found to be 12.9 µM.
Consider `Brc1cc(-c2ccc(Br)c(Br)c2Br)cc(Br)c1Br` [Polybrominated biphenyls (PBB)], for which the AC50 was determined as 51.8 µM.
The result for `Oc1ccc(-c2ccc(O)cc2)cc1` [4,4'-Biphenyldiol] reads 34.2 µM; that for `CC(C)C(C(=O)OC(C#N)c1cccc(Oc2ccccc2)c1)c1ccc(Cl)cc1` (stereo not drawn) [Fenvalerate], 37.1 µM.
The result for `C=C(C#N)C(=O)OCC` [Ethyl cyanoacrylate] reads greater than 90 µM; that for `CCN(CC)CCO[C@H]1CC[C@@]2(C)C(=CC[C@@H]3[C@@H]2CC[C@]2(C)C(=O)CC[C@@H]32)C1` [3beta-(2-Diethylaminoethoxy)androst-5-en-17-one hydrochloride], 22.5 µM.
For `CC(=O)O[C@H]1CC[C@@]2(C)C(=CC[C@@H]3[C@@H]2CC[C@]2(C)C(c4cccnc4)=CC[C@@H]32)C1` [Abiraterone acetate] the value was 50 µM; for `O=C(c1ccc(F)cc1)C1CCN(CCn2c(=S)[nH]c3ccccc3c2=O)CC1` [Altanserin hydrochloride], 46.6 µM.
Regarding `CCC[C@@]1(CCc2ccccc2)CC(O)=C([C@H](CC)c2cccc(NS(=O)(=O)c3ccc(C(F)(F)F)cn3)c2)C(=O)O1` [Tipranavir], the half-maximal activity concentration (AC50) was determined as 36.8 µM.
In the case of `NC1CCN(c2nc3c(cc2F)c(=O)c(C(=O)O)cn3-c2ccc(F)cc2F)C1` (stereo not drawn) [Tosufloxacin toluenesulfonic acid], the concentration at half-maximal activity (AC50) came to 21.1 µM.
The result for `O=C(CS)OCCOC(=O)CS` [Ethane-1,2-diyl bis(sulfanylacetate)] reads 51.5 µM.
